Assay outcomes from PubChem.
Cruzain inh noDet: blocks cruzain activity in detergent-free assay; Potency, µM, without a hit: max response, negative = inhibition, usual class: inhibitors; AID 1476; purified cruzain, Z-FR-AMC fluorescence, no detergent; P25779; 200,000 compounds, 2.3% hits;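 further: plate controls were enzyme without inhibitor for no effect and buffer without enzyme for full effect; nearly all actives have a fitted effect of over 40% in size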
Target sequence (P25779 123-467 limits assumed): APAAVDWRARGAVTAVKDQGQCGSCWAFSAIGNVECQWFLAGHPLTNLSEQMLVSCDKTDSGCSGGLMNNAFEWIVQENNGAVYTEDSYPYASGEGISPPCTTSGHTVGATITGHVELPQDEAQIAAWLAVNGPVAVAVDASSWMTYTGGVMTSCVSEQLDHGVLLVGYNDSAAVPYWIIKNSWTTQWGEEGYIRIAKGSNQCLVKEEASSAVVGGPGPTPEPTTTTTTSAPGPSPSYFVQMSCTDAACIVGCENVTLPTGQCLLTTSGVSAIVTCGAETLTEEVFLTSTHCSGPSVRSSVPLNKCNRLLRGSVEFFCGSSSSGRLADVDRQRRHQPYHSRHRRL
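Purified cruzain at 1.5 nM, pre-incubated 15 min with compound at room temperature in 100 mM sodium acetate pH 5.5, 5 mM DTT, 0.00005% Triton X-100. Reaction started with 2 uM Z-FR-AMC; AMC fluorescence increase over 60 s gives rate.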
Cruzain Triton: inhibitors of Trypanosoma cruzi cruzain with detergent; Potency, µM, inactives show max response, negative = inhibition, actives largely listed as inhibitors; AID 1478; 200,000 compounds, 0.43% hits; purified cruzain, Z-FR-AMC fluorescence, 0.01% Triton; P25779;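 further: plate controls were neutral wells for no effect and buffer without enzyme for full effect; nearly all actives have a fitted effect of over 40% in size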
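Steps: dispense cruzain (1.5 nM final) in acetate buffer pH 5.5 with DTT and 0.01% Triton X-100; pin-transfer compounds; incubate 15 min RT; add Z-FR-AMC (2 uM final); read fluorescence every 30 s, using the 60 s intensity change.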
* = called active by the depositor; ? = inconclusive. Only some compounds are listed: those with a hit (about 2.4% of all), similar ones and a draw of the others. The call rests on the fitted dose curve; in most records, active means well fitted curve in the direction sought with a large enough effect; inconclusive means small, poorly fitted or top-dose-only effect, or another doubt; inactive means no such curve, though single readings can be large; an effect the other way counts as inactive or inconclusive. Potency means the concentration at half of the fitted maximal effect.

SMILES	Cruzain inh noDet	Cruzain Triton
CCCN1CCN(c2ncnc3sc(C(=O)Nc4cccc(Cl)c4C)c(C)c23)CC1	15.8µM*	2.24µM*
Cc1oc2ncnc(N3CCCCC3)c2c1C(=O)N1CCN(c2cccc(C(F)(F)F)c2)CC1	?	-10.7%
Cc1ccc(NC(=O)Cn2c(-c3nonc3N)nc3ccccc32)cc1C	3.98µM*	7.08µM*
Cc1cc(C)c2c(c1)/C(=N/NS(=O)(=O)c1ccccc1)CCC2	4.2%	-7.1%
CC(C)CN(Cc1c(O)ccc2c3c(c(=O)oc12)CCC3)CC(C)C	-99.4%	28.2µM*
CCCn1c(-c2ccc(F)cc2)nc2c(NCCN3CCSCC3)nc(C)nc21	8.7%	1.3%
CN(Cc1ccc(F)cc1)S(=O)(=O)c1nnc(NC(=O)c2ccc(F)cc2)s1	15.8µM*	-2.7%
N=C(N)SCCON1C(=O)c2ccccc2C1=O	10.9%	0.1%
O=C(Cn1nnc2c(sc3nc4c(c(-c5ccccc5)c32)CCC4)c1=O)c1ccccc1	25.1µM*	1.0%
Cc1cccc(OCCCC(=O)Nc2ccc(N3CCCCC3)cc2)c1C	20µM*	5.3%
CC(C)CSc1nnc2c(n1)[nH]c1ccccc12	-26.3%	-1.3%
NC(=O)c1ccc(NC(=O)COC(=O)c2cccc(Oc3ccccc3)c2)cc1	15.8µM*	0.7%
Cc1sc(NC(=O)c2cc(-c3ccccc3)nc3ccccc23)c(C(N)=O)c1C	-9.8%	-4.4%
Cc1ccc(CSc2ncc(Cl)c(C(=O)Oc3ccc(F)cc3)n2)cc1	-4.2%	-1.0%
O=c1cc(-c2ccccc2)nc2nc(-c3ccco3)[nH]n12	0.398µM*	-0.6%
CCN1/C(=C2\SC(=S)N(Cc3ccccc3)C2=O)Sc2ccccc21	10µM*	-7.8%
CC(=O)c1sc2c(c1C)c(=O)n(-c1ccc(Cl)cc1)c(=O)n2Cc1cc(=O)n2cc(Cl)ccc2n1	7.3%	-2.4%
CCSc1n[nH]c2nc3c(c(=O)n12)C1(CCCC1)Cc1ccccc1-3	?	2.4%
Fc1ccc(-n2nc(-c3ccccc3)c3cnc4ccccc4c32)cc1Cl	5.0%	6.7%
Cc1nn(-c2ccccc2)c(N2CCCC2)c1/C=N/NC(=S)Nc1cc(C(F)(F)F)ccc1Cl	10µM*	-3.9%
COc1ccc(-c2nn3c(-c4ccc(F)cc4)nnc3s2)cc1	?	2.1%
CCOC(=O)c1nn(-c2cccc(Cl)c2)c2nc(Nc3ccccc3)cc(=O)n12	?	-6.0%
Cc1ccc2c(c1)cc1c(=O)n(CC(=O)NC(C)CCc3ccccc3)nc(C)n12 (stereo not given)	-4.6%	0.0%
NC(=O)c1c(NC(NC(=O)c2ccco2)C(=O)c2ccc(Cl)cc2)sc2c1CCCC2 (stereo not given)	-14.8%	-12.5%
O=C(Nc1ccc(NC(=O)c2cccs2)cc1)c1ccc(Br)cc1	-16.1%	-2.0%
SMILES	Cruzain inh noDet	Cruzain Triton
O=C(COc1ccccc1Cl)Nc1ccc(Cl)c(-c2nc3ccccc3o2)c1	-18.9%	-0.6%
C[C@@H](C(=O)Nc1ccc2ccccc2c1)[C@@H]1C[C@@]1(C)[C@@H](NS(=O)(=O)c1ccc(-c2ccccc2)cc1)c1ccccc1	3.16µM*	1.3%
Cc1nc2ccn(Cc3cccnc3)c(=O)c2cc1C(=O)NCc1ccccc1	-7.7%	-5.6%
CCN1/C(=C2\OC(=S)N(C)C2=O)Sc2ccccc21	-7.6%	4.7%
O=C(c1ccccc1)N1CCn2c(nc3ccccc32)C1	-8.1%	0.1%
O=[N+]([O-])c1ccc(N2CCN(S(=O)(=O)c3ccc4ccccc4c3)CC2)cc1NCC1CCCO1 (stereo not given)	15.8µM*	1.4%
CCOc1ccc(C2=NNC(c3cccs3)=Nc3ccc(OC)cc32)cc1	?	-12.1%
Cc1cc(C)c2c(c1)-c1c(ssc1=S)C(C)(C)N2C(=O)CN1C(=O)c2ccccc2C1=O	?	-7.4%
CCOc1cccc2cc(-c3nc4sc(C(=O)Nc5ccc(C)cc5)c(C)c4c(=O)[nH]3)c(=O)oc12	6.6%	-0.9%
COC(=O)c1c(SC)nc2ccccc2c1OCc1ccc(Cl)cc1	-28.8%	-2.5%
O=C1OC(c2ccccc2)=N/C1=C\N1CCCCC1	-7.2%	-7.3%
C[C@H](CCC(=O)O)[C@H]1CC[C@]2(C)[C@@H]3C(=O)C[C@H]4C(C)(C)[C@@H](O)CC[C@]4(C)[C@H]3C(=O)C[C@@]12C	-0.3%	-0.5%
C(=C\c1ccccc1)/C=N/Nc1nc(N2CCCCC2)nc(N2CCCCC2)n1	3.98µM*	1.5%
Cc1cccc(OCC(=O)Nc2nc3ccc([N+](=O)[O-])cc3s2)c1	?	-0.5%
Cc1cc(NC(=O)c2cc(-c3ccc(C)s3)nc3ccccc23)no1	-1.4%	-8.4%
O=C(O)C(Sc1ccc(Cl)cc1)Sc1ccc(Cl)cc1	1.7%	-5.0%
Cc1ccc(C(=O)Oc2oc(-c3ccco3)nc2C=Nc2ccccc2)cc1	12.6µM*	10µM*
O=c1c2ccccc2c(C=Nc2ccc(S(=O)(=O)N3CCCCC3)cc2)c(O)n1-c1ccc(Cl)cn1	7.94µM*	4.0%
Cc1cc(NC(=O)c2cc(-c3ccccc3C)nc3ccccc23)no1	-14.4%	-6.7%
O=c1c2sc3ccccc3c2n(Cc2ccc(Cl)cc2)c(=O)n1Cc1ccco1	-14.0%	-9.4%
CC1Cc2ccccc2N1c1nc(C2CC2)nc2c1nnn2Cc1ccccc1 (stereo not given)	20µM*	-17.3%
Cc1cc(C)c2nc(NNC(=O)c3cc(-c4cccs4)nc4ccccc34)sc2c1	?	1.8%
O=C(c1ccco1)[C@@H]1[C@@H]2C(=O)N(c3ccc(Br)cc3)C(=O)[C@@H]2C2c3ccccc3C=CN21 (stereo not given in full)	12.6µM*	-3.7%
COc1ccc(Br)cc1CNC(=O)Cn1ncn2nc(-c3cccs3)cc2c1=O	8.7%	-7.4%
COc1cc(/C=N/NC(=O)C(=O)/C=C2\NC3(CCCC3)Cc3ccccc32)ccc1O	-1.9%	-7.6%
SMILES	Cruzain inh noDet	Cruzain Triton
N#C/C(=C\c1c(Oc2ccc(F)cc2)nc2ccccn2c1=O)c1nc2ccccc2s1	-14.8%	-7.8%
COc1ccc(N2CCN(c3oc(/C=C/c4cccc(OC)c4)nc3C#N)CC2)cc1	6.1%	4.3%
CC(C)(C)NC(=O)COC(=O)CNC(=O)c1cc(Cl)cc([N+](=O)[O-])c1	20µM*	25.1µM*
Cc1ccc(C2CC(=O)Oc3cc(C)c(Cl)c(C)c32)cc1 (stereo not given)	5.5%	-0.9%
COc1cc(SC#N)ccc1N=Cc1c(C)[nH]n(-c2cccc3ccccc23)c1=O	25.1µM*	-4.8%
C[C@H](CN(C)C)C(C#N)(c1ccccc1)c1ccccc1	1.8%	5.4%
COC(=O)C1=C(C(=O)OC)[C@@H]2N(Cc3ccccc3)c3ccccc3[C@@]23C[C@@H](C(=O)OC)N(C(=O)NCc2ccccc2)C3=C1	9.2%	0.1%
O=C1CS(=O)(=O)C2(C(=O)N(Cc3ccc(F)cc3)c3ccccc32)N1c1cccc(C(F)(F)F)c1 (stereo not given)	?	-6.7%
CC(C)Cc1ccc(C(C)C(=O)OCC(=O)c2c[nH]c3ccccc23)cc1 (stereo not given)	-3.5%	-9.2%
CCC(=O)Nc1cc(-c2cn3cccnc3n2)ccc1OC	-4.6%	-6.5%
Cc1ccc(CNC(=O)c2c(Nc3ccccc3C)sc(C(=O)c3ccc(F)cc3)c2N)cc1	?	-4.1%
Cc1sc2ncnc(SCC(=O)N3c4ccccc4Sc4ccc(Cl)cc43)c2c1C	7.94µM*	-3.7%
Cc1ccc(NC(=O)N2CCc3c([nH]c4ccccc34)C2c2ccccc2F)c(Cl)c1 (stereo not given)	?	-4.1%
O=C(NCc1ccco1)c1ccc(Cn2c(=O)c3ccccc3n(Cc3cccc(Cl)c3)c2=O)cc1	?	0.7%
CCc1ccc(/C=N/NC(=O)c2cc(C3CC3)nc3ccc(Br)cc23)s1	25.1µM*	2.6%
NC(=S)N/N=C/c1ccc(-c2cccc([N+](=O)[O-])c2)o1	3.16µM*	2.82µM*
Cc1ccc(-n2nnnc2C(Cl)c2nnnn2-c2ccc(C)cc2)cc1	5.0%	-1.0%
Nc1cccc(-c2nc3ccc(N)cc3s2)c1	-1.3%	-21.7%
CCCOc1ccc(/C=C/C(=O)Nc2ccc([N+](=O)[O-])cc2C)cc1	25.1µM*	2.5%
